IL-1B inflam inh: blocks inflammasome-driven IL-1 beta release. THP-1 LPS/ATP IL-1B secretion, AlphaLISA, 16 h; active compounds read low. AID 743279. actives 4.7% (n = 360,000). activity change, % at 57.5 µM; in the data active means activity change below about -50%; inconclusive means mostly about -30% to -49%
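THP-1 cells pretreated 1 hr with compounds (up to 57.5 uM final), then stimulated with LPS (250 ng/mL final) plus ATP (1.25 mM final); secreted IL-1B measured by AlphaLISA after 16 hr, decreased signal indicating inhibition.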
Gal4-VP16 FLuc: counter-screen for ROR gamma inhibitors: Gal4-VP16 reporter; Drosophila S2 Gal4-VP16 UAS-luciferase, luminescence, 20 h; Potency, µM (doses to about 53.6 µM), without a hit: at the highest dose activity, negative = inhibition, most hits filed as inhibitors; actives 3.5% (n = 310,000); AID 2546;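 further: Gal4-VP16 expression switched on by copper sulfate through the metallothionein promoter; potency means the concentration at half of the fitted maximal effect; nearly all actives have a fitted effect of over 50% in size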
LDHA block: blocks human lactate dehydrogenase A. AID 1347041. P00338. purified LDHA, NADH/diaphorase-resazurin fluorescence; active compounds read low. activity change, % (values are at about 110 or 230 µM). actives 0.15% (n = 480,000); in the data active means activity change below about -30%; inconclusive means mostly about -25% to -30%;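 further: plate controls were DMSO wells for no effect and wells without enzyme for full effect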
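Enzyme activity of human lactate dehydrogenase 5 (2 nM; 0.06 mM NADH, 0.2 mM pyruvate, 5 min, RT) is measured via a resazurin/diaphorase fluorescence readout of residual NADH.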
RORg inh: inhibitors of mouse ROR gamma transcriptional activity; P51450; Drosophila S2 Gal4-RORgamma UAS-luciferase reporter, 20 h; Potency, µM (titrated, usually from 53.6 µM), without a hit: top-dose activity change, negative = inhibition, most hits filed as inhibitors; actives 5.4% (n = 310,000); further: potency means the concentration at half of the fitted maximal effect; nearly all actives have a fitted effect of over 60% in size
Target sequence (P51450 whole entry, looked up, the tested form may be a part): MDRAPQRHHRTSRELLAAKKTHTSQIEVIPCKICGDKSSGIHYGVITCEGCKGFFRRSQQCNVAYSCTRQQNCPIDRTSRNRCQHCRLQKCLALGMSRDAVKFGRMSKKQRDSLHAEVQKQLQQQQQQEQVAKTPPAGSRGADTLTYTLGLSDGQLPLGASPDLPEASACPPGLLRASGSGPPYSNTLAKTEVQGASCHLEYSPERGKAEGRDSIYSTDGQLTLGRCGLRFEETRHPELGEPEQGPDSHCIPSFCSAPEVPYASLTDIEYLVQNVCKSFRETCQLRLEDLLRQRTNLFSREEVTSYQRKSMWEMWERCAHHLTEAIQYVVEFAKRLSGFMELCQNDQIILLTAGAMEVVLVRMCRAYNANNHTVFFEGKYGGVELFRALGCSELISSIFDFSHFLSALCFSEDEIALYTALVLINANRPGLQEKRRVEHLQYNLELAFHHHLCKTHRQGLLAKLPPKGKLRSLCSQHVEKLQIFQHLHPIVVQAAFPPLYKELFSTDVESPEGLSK
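Read-out: Photinus luciferase luminescence; inhibitors lower reporter signal. Insect Schneider cells with Gal4-ROR gamma fusion under metallothionein promoter, UAS reporter; 700 uM final copper sulfate induction, 20 hr, ambient temperature.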
DT40 TDP1 CPT: DT40-hTDP1 cell growth loss with CPT | actives 12% (n = 420,000) | chicken DT40 Tdp1-/-;hTDP1 cells + 20 nM CPT, ATP luminescence, 48 h | AID 686979 | Potency, µM (titrated, usually from 46.2 µM), without a hit: at the highest dose activity change, negative = growth inhibition, actives largely listed as inhibitors; further: potency means the concentration at half of the fitted maximal effect; nearly all actives have a fitted effect of over 55% in size
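Chicken DT40 Tdp1-/- cells complemented with human TDP1, 400 cells/well, exposed to compounds plus 20 nM camptothecin for at least 48 h at 37 C; viability read as ATP content by CellTiter-Glo luminescence.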
DT40 TDP1 no CPT: qHTS for Inhibitors of human tyrosyl-DNA phosphodiesterase 1 (TDP1): qHTS in cells in absence of CPT. Potency, µM (doses to about 46.2 µM), for inactives: at the top dose activity change, negative = growth inhibition, actives largely listed as inhibitors. DT40 Tdp1-/- hTDP1 cells, no CPT, ATP luminescence, 48 h. actives 15% (n = 420,000); further: potency means the concentration at half of the fitted maximal effect; nearly all actives have a fitted effect of over 55% in size
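Cells were dispensed at 400 per well, compounds added by pin tool, plates incubated ≥48 hr at 37 °C, then CellTiter-Glo added for 30 min at room temperature before luminescence reading. Line: DT40 Tdp1-/- complemented with hTDP1; camptothecin omitted.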
* marks the source's active call; other numbers are inactive results; ? = inconclusive; · = no result shown; [ ] = another dose, or the depositor's remark. Only some compounds are listed: those with a hit (about 18% of all), similar ones and a draw of the others. Unless noted, the call rests on the fitted dose curve; in most records, active means well fitted curve in the direction sought with a large enough effect; inconclusive means small, poorly fitted or top-dose-only effect, or another doubt; inactive means no such curve, though single readings can be large; an effect the other way counts as inactive or inconclusive. Unless noted, on the % scale 0 is the no-effect control and ±100 the full control effect.

SMILES	IL-1B inflam inh	Gal4-VP16 FLuc	LDHA block	RORg inh	DT40 TDP1 CPT	DT40 TDP1 no CPT
O=C(Nc1ccc2oc(-c3cccnc3)nc2c1)c1ccc(Cl)c(Cl)c1	·	·	-0.3	·	·	·
CC(C)(C)C(=O)/C=c1/[nH]c(=O)/c(=C/c2c(F)c(F)c(F)c(F)c2F)s1	·	·	9.1	·	·	·
O=C1CC(c2ccc3c(c2)OCCO3)Oc2ccc([N+](=O)[O-])cc21 (configuration not stated)	-68.5*	12.6µM*	-4.2	11.2µM*	?	16.4µM*
O=C(/C=C/c1cccc(O)c1)c1ccc(F)cc1	·	·	14.8	·	·	·
CCN1CCc2c(sc(NC(=O)c3ccc(S(=O)(=O)N(CC)c4ccccc4)cc3)c2C(N)=O)C1	-95.8*	?	-5.2	-40.4%	?	14.6µM*
CCOC(=O)C1(C)CCCCCN1C(=O)c1ccc(N(C)C)cc1 (configuration not stated)	2.2	·	-0.4	·	?	20.6µM*
COc1ccc(C2=NS(=O)(=O)N(C)C(C(=O)NC3CCCCC3)=C2)cc1OC	1.8	-0.4%	-9.5	42.8%	9.2µM*	18.4µM*
CCc1ccc(CN(Cc2cn[nH]c2-c2ccc(OC)cc2)C(=O)Nc2cc(Cl)ccc2OC)cc1	·	·	0.3	·	16.4µM*	23.1µM*
COc1ccc(OC)c(S(=O)(=O)n2cnc3ccccc32)c1	24.6	1.2%	-2.7	12.1%	?	16.4µM*
CC(CO)NC(=O)C(C)Sc1ccccc1 (configuration not stated)	·	·	-0.5	·	·	·
CCc1nc2ccc(C(=O)NCCOc3ccc(OC)cc3)cn2c1N(CC)Cc1cccc(Br)c1	-69.3*	·	-0.9	·	18.4µM*	20.6µM*
CCN(CC)c1ccc(/C=N/NC(=O)c2c[nH]c3ccccc23)cc1	-27.4	9.8%	-1.0	-23.0%	?	23.1µM*
COc1ccc(-n2c(=S)[nH]c3cc(C(=O)NCc4ccc(F)cc4)ccc3c2=O)c(OC)c1	-13.9	?	-0.7	?	?	?
Cc1sc2ncnc(NCc3ccco3)c2c1C	-59.1*	20µM*	-0.7	18.9%	10.3µM*	16.4µM*
COc1cccc(C2c3[nH]c4ccccc4c3CCN2CCCn2cccn2)c1 (configuration not stated)	-19.3	-1.7%	-1.0	-8.3%	?	?
COc1ccc(N(C)S(=O)(=O)c2cccc(C(=O)N3CCN(S(=O)(=O)c4ccc(C)cc4)CC3)c2)cc1	-14.9	-4.1%	-2.0	-21.4%	25.9µM*	?
O=C(c1cc2c(s1)CCCC2)N1CCN(c2ncccn2)CC1	·	·	5.9	·	·	·
CCc1ccc(OCCn2ccnc2)cc1	-0.6	-6.7%	-15.1	-12.3%	5.4%	-3.3%
COC(=O)c1ccc(NC(=O)CN(C)Cc2cccc(F)c2)cc1	-105.4*	0.4%[10 µM]	-2.7	21.2%	-18.9%	13µM*
Cc1ccc(S(=O)(=O)N(C)Cc2ccc(C(=O)NN=C(CC(C)C)CC(C)C)cc2)cc1	-27.4	?	-14.1	10µM*	?	23.1µM*
O=C(NCc1ccccc1)C1Cc2c(-c3ccc(Cl)cc3)ccnc2O1 (configuration not stated)	53.5	·	-2.2	·	0.651µM*	0.82µM*
CN(C)CCCN(C(=O)c1cccs1)c1nc2ccc(F)cc2s1	·	·	-1.3	·	16.4µM*	?
Cc1ccc(Nc2nc(NCCCN3CCOCC3)nc(N)c2[N+](=O)[O-])cc1	?	-0.6%	-11.3	-10.6%	-6.5%	-10.5%
CCNC(=S)N(CCc1c(C)[nH]c2ccc(Cl)cc12)Cc1cccnc1	-87.0*	3.7%	-3.2	-6.2%	?	?
CCN1CCN(c2ccc(S(=O)(=O)N3CCCCC3)cc2NC(=O)/C=C/c2cc(OC)ccc2OC)CC1	-97.8*	?	-1.4	?	16.4µM*	?
SMILES	IL-1B inflam inh	Gal4-VP16 FLuc	LDHA block	RORg inh	DT40 TDP1 CPT	DT40 TDP1 no CPT
O=C(Nc1cccnc1)c1ccc(N2CCOCC2)c([N+](=O)[O-])c1	-24.4	8.8%	-7.2	?	-18.6%	-12.7%
CN(C)S(=O)(=O)Oc1cccc(C(=O)Nc2ccc(Cl)c(Cl)c2)c1	-88.3*	?	-8.5	?	7.31µM*	10.3µM*
COc1ccc(-c2ccc(C(=O)NCc3ccc(F)c(F)c3)c3occc23)c(C)c1	-59.1*	·	-11.8	·	?	?
Cc1ccc(/C=N/NC(=O)C2CC2)o1	·	·	13.0	·	·	·
COc1cccc(/C=C2\Oc3cc(OS(=O)(=O)c4ccc(C)cc4)ccc3C2=O)c1	·	·	12.9	·	·	·
CS(=O)(=O)c1ccccc1NC(=O)COc1ccccc1C(N)=O	·	·	-6.1	·	·	·
CC1(C(=O)N2CCC(CC3CC(c4cccc(Br)c4)=NO3)(C(=O)NCC3CCCCC3)CC2)CC1 (configuration not stated)	?	7.7%	1.1	28.7%	18.4µM*	18.4µM*
COc1ccc(C2Nc3ccccc3-c3cc(C)nn32)cc1O (configuration not stated)	·	·	9.9	·	·	·
O=S(=O)(Nc1ccc(-c2ccc(N3CCCC3)nn2)cc1)c1ccc(Cl)cc1	·	·	-1.8	·	14.6µM*	?
COc1cc(CC2COC(=O)C2(O)Cc2ccc(O)c(OC)c2)ccc1O (configuration not stated)	39.8	7.08µM*	3.8	?	11.6µM*	9.2µM*
CC1=C(C(=O)Nc2ccc(C)cc2C)C(c2ccc(C(=O)O)cc2)n2nc(SCc3ccccc3)nc2N1 (configuration not stated)	·	·	-20.4	·	-3.4%	-2.9%
CCOC(=O)c1cc(-c2ccc(C)cc2)n(CCC(=O)NCCCOC)c1C	-4.7	2.3%	2.3	7.2%	-22.4%	-12.7%
CN(C)c1ccc(C(CNC(=O)c2ccc(C(C)(C)C)cc2)N2CCOCC2)cc1 (configuration not stated)	·	·	4.8	·	16.4µM*	20.6µM*
CCN(CC)CCn1c2ccccc2c(=O)c2c(O)ccc(O)c21	-2.7	·	31.0	·	7.31µM*	20.6µM*
Cc1cccc(Oc2nc(-c3ccncc3)nc3ccccc23)c1	5.0	-2.8%	15.6	-19.2%	?	?
COc1ccc(C(=O)Nc2nnc(C(C)C)s2)cc1OC	·	·	-1.9	·	-14.4%	-21.0%
CCC(c1nnnn1-c1ccc2c(c1)OCCO2)N1CCN(Cc2c(F)cccc2Cl)CC1 (configuration not stated)	?	·	-10.6	·	?	23.1µM*
COc1ccc(NC(=O)CSC2=C(C#N)C(c3ccco3)C3=C(CCCC3=O)N2)c(OC)c1 (configuration not stated)	-29.1	-16.2%	-1.1	7.0%	1.1%	1.6%
CCOC(=O)N1CCc2c(sc(NCc3cccs3)c2C(=O)Nc2cc(Cl)ccc2OC)C1	·	·	7.3	·	?	?
Cc1c(N2C(=O)CS/C2=N\N=C\c2ccccc2O)c(=O)n(-c2ccccc2)n1C	-3.9	8.6%	5.1	34.0%	0.2%	-7.2%
COc1ccc(-n2c(C)nc3sc4c(c3c2=O)CCCC4)cc1	·	-15.0%	·	30.9%	·	·
CN(C)CC(O)COc1ccc(NC(=O)Nc2ccccc2F)cc1 (configuration not stated)	·	·	-0.4	·	·	·
O=C(Nc1nc(-c2cccs2)cs1)C1CC(=O)N(c2ccccc2F)C1 (configuration not stated)	·	·	-3.7	·	·	·
CC(=O)Nc1cccc(Oc2nc(C(F)(F)F)nc3ccccc23)c1	-15.8	-4.7%	-8.4	-2.7%	?	?
Cc1cccc(Cn2c(NCC3CCCO3)nc3c2c(=O)n(C)c(=O)n3C)c1 (configuration not stated)	·	·	4.6	·	·	·

Compound activity (PubChem)
